About 1,100 (0.37%) of roughly 300,000 compounds were called active. The sample holds actives, similar compounds and a random draw of the others, so the mix is not that of the screen. Unmarked numbers belong to inactive results.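 How the source made its calls: active means inhibition past about -25% in most replicates, and total fluorescence under double the plate's negative control median (limit read from the data); inconclusive means replicates evenly split on the limit, or fluorescence at least double controls; inactive means too little inhibition in most replicates.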
Each compound was assayed against Zinc finger protein mex-5 (Caenorhabditis elegans) (UniProt Q9XUB2) (assay: MEX-5 zinc finger RNA-binding disruptors – biochemical, C. elegans, fluorescence polarization, MLPCN library, primary screen (AID 1832;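 further: 0% = DMSO and -100% = 5 µM competing unlabeled TCR2 RNA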)). Conditions: MEX-5/FITC-TCR2 RNA binding, at 10 µM, active compounds read low.
Sequence of Zinc finger protein mex-5 (Caenorhabditis elegans) (Q9XUB2 whole entry, looked up): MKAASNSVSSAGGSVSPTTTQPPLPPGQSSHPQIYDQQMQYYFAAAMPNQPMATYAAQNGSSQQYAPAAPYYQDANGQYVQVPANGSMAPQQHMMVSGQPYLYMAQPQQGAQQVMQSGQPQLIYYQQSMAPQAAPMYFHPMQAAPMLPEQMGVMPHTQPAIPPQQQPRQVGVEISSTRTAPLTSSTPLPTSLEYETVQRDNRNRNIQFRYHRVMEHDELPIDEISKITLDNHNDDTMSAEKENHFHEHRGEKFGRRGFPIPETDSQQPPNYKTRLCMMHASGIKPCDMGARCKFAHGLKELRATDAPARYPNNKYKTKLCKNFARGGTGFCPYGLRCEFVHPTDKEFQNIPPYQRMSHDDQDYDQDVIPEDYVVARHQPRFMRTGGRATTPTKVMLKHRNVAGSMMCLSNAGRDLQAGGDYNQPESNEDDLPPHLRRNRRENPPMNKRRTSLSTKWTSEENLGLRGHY

SMILES | activity score (negative = inhibition of binding)
COc1cccc(-c2nc3ccc(N4CCN(C)CC4)cc3[nH]2)c1 | 2.54%
O=Cc1cn(Cc2ccc(F)cc2Cl)c2ccccc12 | -1.5%
Cc1cc(/C=C2/C(=O)NC(=O)N(Cc3ccco3)C2=O)c(C)n1-c1ccc(C(=O)O)cc1 | -4.55%
O=C1NC(=O)N(c2ccccc2)C(=O)/C1=C/c1ccc([N+](=O)[O-])s1 | -35.6% (active)
COc1ccc(CN2C(=O)NC(=O)/C(=C\c3ccc(OC)c(OC)c3OC)C2=O)cc1 | 7.01%
Cc1cccc(N2C(=O)NC(=O)/C(=C\c3cnn(-c4ccccc4)c3)C2=O)c1 | 1.06%
COc1ccc(N2C(=O)/C(=C/c3ccco3)C(=O)NC2=S)cc1 | -95.1% (active)
O=C1NC(=O)N(c2ccc(F)cc2)C(=O)/C1=C/c1ccc2c(c1)CCCN2Cc1ccccc1 | -7.18%
COc1ccc2[nH]c3c(c2c1)CCN[C@H]3C | 2.22%
CN(C)CC1CCCCC1OC(=O)c1ccc(Cl)c(Cl)c1 (stereo not given) | -0.533%
